Hits are enriched below; roughly 2.1% of the tested compounds scored in any of these assays.
ARNT TACC3 PPI = disrupts binding between human ARNT and TACC3 | Q9Y6A5 | AlphaScreen His-ARNT PAS-B/GST-TACC3 binding, luminescence; TACC3 fragment carries E629A point mutation | inhibition, % at 9.99 µM | hit rate 0.66% among 390,000 | AID 623870;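 active = mean inhibition of replicates at least 50% and at least half of replicates each reaching 50%; inconclusive = half or more replicates reach 50% but mean below 50%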
PvdQ inh = blocks Pseudomonas aeruginosa PvdQ acylase activity. purified PvdQ acylase, fluorescence plate reader. inhibition, % at 10 µM. hit rate 0.063% among 340,000; in the data active = inhibition above about 30%, passing the limit was not always enough; inconclusive = no clear call, values can overlap the other calls
Ecoli rRNA inh = selective bacterial rRNA inhibition in E. coli. E. coli WT GFP vs humanized-ribosome RFP mutants, fluorescence, 24 h; hits give low values; DMSO median 0, no signal -100. GFP signal change (wild-type ribosome), % (no concentration beside the values). hit rate 1.6% among 350,000;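 active = significant combined selectivity score with lowered wild-type GFP, culture density cut under 30%, mutant RFP and density less affected; inactive = any of these conditions unmet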
ERAP1 HTS inh = blocks human ERAP1 aminopeptidase activity. AID 652197. recombinant ERAP1, Leu-AMC fluorescence, 60 min. hit rate 0.15% among 340,000. inhibition, % at 10.7 µM;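 active = mean replicate inhibition of at least 30%, or all replicates individually reaching that 30% level; inactive = mean below 30% and not every replicate reaching it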
CFTR F508del cor = CFTR F508del correction in bronchial cells; activity (quench increase), % at 7.58 µM; AID 720511; hit rate 0.36% among 350,000; CFBE cells, YFP halide quenching; stimulated with forskolin plus potentiator P3; % fluorescence drop versus neutral controls;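 active = mean added fluorescence quench of at least 8% versus neutral control, with both replicates also reaching 8%; inconclusive = only one of the mean or replicate conditions met; inactive = mean below 8% and not both replicates reaching 8%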;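 also: cells transiently co-express mutant CFTR-F508del with the halide-sensitive YFP; corrector assay measuring rescue of mutant channel to the surface after 24 h compound exposure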
AID977621 = growth inhibition of wild-type GFP E. coli, dose response, H69 mutant RFP, cherry-pick; shares compounds with Ecoli rRNA inh; E. coli wild-type GFP strain growth, fluorescence, 24 h; activity change, negative = inhibition at 50 µM; 1,900 tested, under 10 active; AID 977621;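 active = Wild-type ribosome reporter drop at least double the humanized mutant ribosome reporter drop, growth loss under a set limit; inconclusive = no clear call, values can overlap the other calls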;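 also: wild-type GFP and H69 mutant RFP strains grown together 50/50 in each well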
AID977628 = E. coli growth inhibition, wild-type GFP versus h24 humanized RFP strain, dose response, h24 mutant RFP vs wild-type GFP, cherry-pick; shares compounds with Ecoli rRNA inh; E. coli WT GFP strain growth, fluorescence, 24 h; activity change, negative = inhibition at 50 µM; 1,900 tested, under 10 active;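 active = compound lowering the normal-ribosome reporter at least twice as much as the humanized-ribosome reporter, growth loss under a set limit; inconclusive = no clear call, values can overlap the other calls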;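 also: wild-type GFP and h24 humanized RFP strains co-cultured 1 to 1 per well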
Hits are given with their value.

`CN(CC(=O)Nc1ccc(F)cc1)C(=O)COc1ccc([N+](=O)[O-])cc1Cl` gave ARNT TACC3 PPI inactive, PvdQ inh inactive, Ecoli rRNA inh -24, ERAP1 HTS inh inactive, CFTR F508del cor inactive, AID977621 inactive and AID977628 inactive.
C[C@H](CO)N1C[C@H](C)[C@H](CN(C)C(=O)Cc2cccnc2)Oc2cc(C#Cc3ccccc3F)ccc2S1(=O)=O was read as ARNT TACC3 PPI inactive, Ecoli rRNA inh inactive, ERAP1 HTS inh inactive and CFTR F508del cor inactive.
O=S(=O)(c1ccccc1)N1CC[C@@H]2[C@H](CO)Nc3ccc(Br)cc3[C@@H]21 was read as ARNT TACC3 PPI inactive, Ecoli rRNA inh -42, ERAP1 HTS inh inactive, CFTR F508del cor inactive and AID977621 inactive.
Screening CC[n+]1c(C)cc2c(sc3ccccc32)c1C returned ARNT TACC3 PPI inactive, PvdQ inh inactive, Ecoli rRNA inh -22, ERAP1 HTS inh inactive, CFTR F508del cor inactive, AID977621 inactive and AID977628 inactive.
CCc1cccc(NC(=O)c2ccc3c(=O)n4c(nc3c2)CCCCC4)c1 was read as ARNT TACC3 PPI inactive, PvdQ inh inactive, Ecoli rRNA inh -19, ERAP1 HTS inh inactive, CFTR F508del cor inactive, AID977621 inactive and AID977628 inactive.
`O=C(C1CCC1)N1CCCCN2[C@H](C1)[C@H](c1ccc(C#CC3CCCC3)cc1)[C@@H]2CO` gave ARNT TACC3 PPI inactive, ERAP1 HTS inh inactive and CFTR F508del cor inactive.
`O=C(Nc1ccccc1Cl)c1ccc2c(c1)N(Cc1ccc(F)cc1)C(=O)CS2=O` (stereo not given) gave ARNT TACC3 PPI inactive, PvdQ inh inactive, Ecoli rRNA inh -23, ERAP1 HTS inh inactive, CFTR F508del cor inactive and AID977621 inactive.
Cc1c(CCOC(=O)c2cc([N+](=O)[O-])cc([N+](=O)[O-])c2)sc[n+]1CC(=O)c1ccccc1 was read as ARNT TACC3 PPI inactive, PvdQ inh inactive, Ecoli rRNA inh inactive, ERAP1 HTS inh inactive and CFTR F508del cor inactive.
`Fc1c(F)c(F)c(/C=N/NC(=S)Nc2cccnc2)c(F)c1F` gave ARNT TACC3 PPI inactive, PvdQ inh inactive, Ecoli rRNA inh inactive, ERAP1 HTS inh inactive and CFTR F508del cor inactive.
`CN1C(=O)c2cc(NC(=O)C3CCOCC3)ccc2OC[C@H]2O[C@@H](CC(=O)NCC3CC3)CC[C@@H]21` gave ARNT TACC3 PPI inactive, Ecoli rRNA inh inactive, ERAP1 HTS inh inactive and CFTR F508del cor inactive.
`COc1ccc(NC(=O)Nc2ccc3c(c2)C(=O)N([C@H](C)CO)C[C@H](C)[C@@H](CN(C)Cc2ccc4c(c2)OCO4)OCCCC[C@H](C)O3)cc1` gave ARNT TACC3 PPI inactive, Ecoli rRNA inh inactive, ERAP1 HTS inh inactive and CFTR F508del cor inactive.
CCOC(=O)c1cc(-c2ccc(OC)cc2)n[nH]1 was read as ARNT TACC3 PPI inactive, PvdQ inh inactive, Ecoli rRNA inh -25, ERAP1 HTS inh inactive, CFTR F508del cor inactive, AID977621 inactive and AID977628 inactive.
For O=S(=O)(c1ccc(F)c(F)c1)N1CCCc2ccccc21 the results were ARNT TACC3 PPI inactive, PvdQ inh inactive, Ecoli rRNA inh inactive, ERAP1 HTS inh inactive and CFTR F508del cor inactive.
`CCCCn1c(=O)[nH]c(=O)c2c1nc(-c1ccccc1F)n2Cc1ccccc1` gave ARNT TACC3 PPI inactive, PvdQ inh inactive, Ecoli rRNA inh -26, ERAP1 HTS inh inactive, CFTR F508del cor inactive, AID977621 inactive and AID977628 inconclusive.
C[C@@H]1CN([C@H](C)CO)C(=O)c2cc(NS(=O)(=O)c3cn(C)cn3)ccc2O[C@@H](C)CCCCO[C@@H]1CN(C)Cc1ccc(C(F)(F)F)cc1 was read as ARNT TACC3 PPI inactive, Ecoli rRNA inh inactive, ERAP1 HTS inh inactive and CFTR F508del cor inactive.
For O=C(C[C@H]1CC[C@@H](NC(=O)Nc2ccc3c(c2)OCO3)[C@@H](CO)O1)NCc1ccc(F)cc1 the results were ARNT TACC3 PPI inactive, Ecoli rRNA inh inactive, ERAP1 HTS inh inactive and CFTR F508del cor inactive.
`Cc1ccccc1S(=O)(=O)c1cc2ccccc2nc1N` gave ARNT TACC3 PPI inactive, PvdQ inh inactive, Ecoli rRNA inh -30.1, ERAP1 HTS inh inactive, CFTR F508del cor inactive and AID977621 inactive.

Screening results: PubChem, Broad Institute
